Reference: the supplement of paper PMC10849652
About 7,900 targets were measured; listed, in parts, are those with a hit and a random draw of the rest. About 0.6% of all pairs of compound and target were hits. Unmarked numbers belong to inactive results.

Assays:
Experiment in all cases: log2 fold change, soluble protein after heating vs DMSO (PISA); higher = thermal stabilisation; K562 cells, 10 uM, 30 min; active = over 0.2 and 3.5 SD of the protein, either way, in both replicates (recomputed)
saracatinib = compound: CN1CCN(CCOc2cc(OC3CCOCC3)c3c(Nc4c(Cl)ccc5c4OCO5)ncnc3c2)CC1 [saracatinib]
In short: (§1)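 K562 cells at 2×10^6 cells/mL were treated with 10 μM compound for 30 min. Aliquots were heated for 3 min across 48°C-58°C, pooled, and extracted in PBS with 0.5% NP-40 at 4°C; soluble protein was the supernatant after 21,000xg for 90 min. Soluble protein was quantified by TMTpro 16plex LC-MS/MS with channel sums equalised, and reported as log2 fold change in thermal stability against DMSO controls, with values from duplicates.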

sotrastaurin = compound: CN1CCN(c2nc(C3=C(c4c[nH]c5ccccc45)C(=O)NC3=O)c3ccccc3n2)CC1 [sotrastaurin]
In short: as §1

alvocidib = compound: CN1CC[C@H](c2c(O)cc(O)c3c(=O)cc(-c4ccccc4Cl)oc23)[C@H](O)C1 [alvocidib]
In short: as §1

Tubastatin A = compound: CN1CCc2c(c3ccccc3n2Cc2ccc(C(=O)NO)cc2)C1 [Tubastatin A]
In short: as §1

[1] = compound: CNC(=O)C1=CC=CC=C1NC2=NC(=NC=C2Cl)NC3=C(C=C(C=C3)N4CCOCC4)OC
In short: as §1

defactinib = compound: CNC(=O)c1ccc(Nc2ncc(C(F)(F)F)c(NCc3nccnc3N(C)S(C)(=O)=O)n2)cc1 [defactinib]
In short: as §1

rucaparib = compound: CNCc1ccc(-c2[nH]c3cc(F)cc4c3c2CCNC4=O)cc1 [rucaparib]
In short: as §1

[2] = compound: CNc1nc(-c2ccc3c(N)n[nH]c3c2)cc(N2C[C@@H](C(=O)NC3CCCCC3)CC[C@H]2C)n1
In short: as §1

encorafenib = compound: COC(=O)N[C@@H](C)CNc1nccc(-c2cn(C(C)C)nc2-c2cc(Cl)cc(NS(C)(=O)=O)c2F)n1 [encorafenib]
In short: as §1

[3] = compound: COC(=O)[C@H](CCSC)NC(=O)C1=C(C=C(C=C1)NC[C@H](CS)N)C2=CC=CC=C2
In short: as §1

[4] = compound: COC1=CC=C(C=C1)CN2C=CC3=C2C=C(C=C3)C(=O)NO
In short: as §1

filanesib = compound: CON(C)C(=O)N1N=C(c2cc(F)ccc2F)S[C@@]1(CCCN)c1ccccc1 [filanesib]
In short: as §1

zotarolimus = compound: CO[C@H]1C[C@@H]2CC[C@@H](C)[C@@](O)(O2)C(=O)C(=O)N2CCCC[C@H]2C(=O)O[C@H]([C@H](C)C[C@@H]2CC[C@H](n3cnnn3)[C@H](OC)C2)CC(=O)[C@H](C)/C=C(\C)[C@@H](O)[C@@H](OC)C(=O)[C@H](C)C[C@H](C)/C=C/C=C/C=C/1C [zotarolimus]
In short: as §1

idasanutlin = compound: COc1cc(C(=O)O)ccc1NC(=O)[C@@H]1N[C@@H](CC(C)(C)C)[C@](C#N)(c2ccc(Cl)cc2F)[C@H]1c1cccc(Cl)c1F [idasanutlin]
In short: as §1

alisertib = compound: COc1cc(Nc2ncc3c(n2)-c2ccc(Cl)cc2C(c2c(F)cccc2OC)=NC3)ccc1C(=O)O [alisertib]
In short: as §1

[5] = compound: COc1cc2nc(-c3cc(F)ccc3O)nc(N[C@@H]3CNC[C@H]3C(C)(C)O)c2cc1OC
In short: as §1

gefitinib = compound: COc1cc2ncnc(Nc3ccc(F)c(Cl)c3)c2cc1OCCCN1CCOCC1 [gefitinib]
In short: as §1

[6] = compound: COc1cccc2cc(-c3nc([C@H]4CC[C@H](C(=O)O)CC4)n4ncnc(N)c34)[nH]c12
In short: as §1

lapatinib = compound: CS(=O)(=O)CCNCc1ccc(-c2ccc3ncnc(Nc4ccc(OCc5cccc(F)c5)c(Cl)c4)c3c2)o1 [lapatinib]
In short: as §1

pictilisib = compound: CS(=O)(=O)N1CCN(Cc2cc3nc(-c4cccc5[nH]ncc45)nc(N4CCOCC4)c3s2)CC1 [pictilisib]
In short: as §1

UniProt Q00688, sequence (Q00688 whole entry, looked up): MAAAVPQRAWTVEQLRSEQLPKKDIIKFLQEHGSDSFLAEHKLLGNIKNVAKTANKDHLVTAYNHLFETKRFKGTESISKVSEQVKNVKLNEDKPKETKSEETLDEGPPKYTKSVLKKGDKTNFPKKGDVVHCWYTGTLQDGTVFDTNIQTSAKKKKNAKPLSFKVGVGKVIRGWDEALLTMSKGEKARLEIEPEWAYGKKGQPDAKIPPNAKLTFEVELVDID
UniProt Q96I24, sequence (Q96I24 whole entry, looked up): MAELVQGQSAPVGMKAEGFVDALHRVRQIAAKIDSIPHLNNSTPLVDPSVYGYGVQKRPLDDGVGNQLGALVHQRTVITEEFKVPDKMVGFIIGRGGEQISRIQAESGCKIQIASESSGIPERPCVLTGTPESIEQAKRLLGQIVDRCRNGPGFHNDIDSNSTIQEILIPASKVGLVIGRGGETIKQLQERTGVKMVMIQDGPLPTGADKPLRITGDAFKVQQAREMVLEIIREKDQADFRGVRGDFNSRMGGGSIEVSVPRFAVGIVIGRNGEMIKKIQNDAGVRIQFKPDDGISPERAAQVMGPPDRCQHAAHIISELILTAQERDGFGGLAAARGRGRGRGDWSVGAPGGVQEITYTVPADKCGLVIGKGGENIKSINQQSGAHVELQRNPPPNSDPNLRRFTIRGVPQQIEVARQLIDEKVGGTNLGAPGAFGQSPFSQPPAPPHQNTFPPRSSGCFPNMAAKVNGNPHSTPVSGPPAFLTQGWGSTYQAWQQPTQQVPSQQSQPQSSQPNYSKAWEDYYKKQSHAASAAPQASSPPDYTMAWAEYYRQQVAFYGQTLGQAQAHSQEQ
UniProt P54803, sequence (P54803 whole entry, looked up): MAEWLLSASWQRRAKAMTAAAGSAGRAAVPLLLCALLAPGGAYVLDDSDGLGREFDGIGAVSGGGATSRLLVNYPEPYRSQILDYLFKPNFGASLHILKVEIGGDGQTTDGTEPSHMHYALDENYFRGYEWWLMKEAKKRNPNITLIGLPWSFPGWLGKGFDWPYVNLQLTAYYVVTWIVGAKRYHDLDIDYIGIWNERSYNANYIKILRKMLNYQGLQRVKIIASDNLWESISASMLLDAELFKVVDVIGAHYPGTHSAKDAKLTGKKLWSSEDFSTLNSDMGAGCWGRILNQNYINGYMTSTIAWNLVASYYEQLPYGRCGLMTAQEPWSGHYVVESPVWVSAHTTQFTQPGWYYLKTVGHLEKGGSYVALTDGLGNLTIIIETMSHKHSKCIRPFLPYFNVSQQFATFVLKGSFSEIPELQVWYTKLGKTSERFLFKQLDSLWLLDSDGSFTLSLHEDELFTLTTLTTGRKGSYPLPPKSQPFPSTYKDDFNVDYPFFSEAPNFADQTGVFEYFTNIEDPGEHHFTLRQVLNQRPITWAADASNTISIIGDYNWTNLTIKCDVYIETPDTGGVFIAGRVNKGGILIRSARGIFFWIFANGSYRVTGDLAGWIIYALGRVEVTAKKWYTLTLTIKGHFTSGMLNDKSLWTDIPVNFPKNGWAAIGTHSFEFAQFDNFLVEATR
UniProt P21333, sequence (P21333 whole entry, looked up): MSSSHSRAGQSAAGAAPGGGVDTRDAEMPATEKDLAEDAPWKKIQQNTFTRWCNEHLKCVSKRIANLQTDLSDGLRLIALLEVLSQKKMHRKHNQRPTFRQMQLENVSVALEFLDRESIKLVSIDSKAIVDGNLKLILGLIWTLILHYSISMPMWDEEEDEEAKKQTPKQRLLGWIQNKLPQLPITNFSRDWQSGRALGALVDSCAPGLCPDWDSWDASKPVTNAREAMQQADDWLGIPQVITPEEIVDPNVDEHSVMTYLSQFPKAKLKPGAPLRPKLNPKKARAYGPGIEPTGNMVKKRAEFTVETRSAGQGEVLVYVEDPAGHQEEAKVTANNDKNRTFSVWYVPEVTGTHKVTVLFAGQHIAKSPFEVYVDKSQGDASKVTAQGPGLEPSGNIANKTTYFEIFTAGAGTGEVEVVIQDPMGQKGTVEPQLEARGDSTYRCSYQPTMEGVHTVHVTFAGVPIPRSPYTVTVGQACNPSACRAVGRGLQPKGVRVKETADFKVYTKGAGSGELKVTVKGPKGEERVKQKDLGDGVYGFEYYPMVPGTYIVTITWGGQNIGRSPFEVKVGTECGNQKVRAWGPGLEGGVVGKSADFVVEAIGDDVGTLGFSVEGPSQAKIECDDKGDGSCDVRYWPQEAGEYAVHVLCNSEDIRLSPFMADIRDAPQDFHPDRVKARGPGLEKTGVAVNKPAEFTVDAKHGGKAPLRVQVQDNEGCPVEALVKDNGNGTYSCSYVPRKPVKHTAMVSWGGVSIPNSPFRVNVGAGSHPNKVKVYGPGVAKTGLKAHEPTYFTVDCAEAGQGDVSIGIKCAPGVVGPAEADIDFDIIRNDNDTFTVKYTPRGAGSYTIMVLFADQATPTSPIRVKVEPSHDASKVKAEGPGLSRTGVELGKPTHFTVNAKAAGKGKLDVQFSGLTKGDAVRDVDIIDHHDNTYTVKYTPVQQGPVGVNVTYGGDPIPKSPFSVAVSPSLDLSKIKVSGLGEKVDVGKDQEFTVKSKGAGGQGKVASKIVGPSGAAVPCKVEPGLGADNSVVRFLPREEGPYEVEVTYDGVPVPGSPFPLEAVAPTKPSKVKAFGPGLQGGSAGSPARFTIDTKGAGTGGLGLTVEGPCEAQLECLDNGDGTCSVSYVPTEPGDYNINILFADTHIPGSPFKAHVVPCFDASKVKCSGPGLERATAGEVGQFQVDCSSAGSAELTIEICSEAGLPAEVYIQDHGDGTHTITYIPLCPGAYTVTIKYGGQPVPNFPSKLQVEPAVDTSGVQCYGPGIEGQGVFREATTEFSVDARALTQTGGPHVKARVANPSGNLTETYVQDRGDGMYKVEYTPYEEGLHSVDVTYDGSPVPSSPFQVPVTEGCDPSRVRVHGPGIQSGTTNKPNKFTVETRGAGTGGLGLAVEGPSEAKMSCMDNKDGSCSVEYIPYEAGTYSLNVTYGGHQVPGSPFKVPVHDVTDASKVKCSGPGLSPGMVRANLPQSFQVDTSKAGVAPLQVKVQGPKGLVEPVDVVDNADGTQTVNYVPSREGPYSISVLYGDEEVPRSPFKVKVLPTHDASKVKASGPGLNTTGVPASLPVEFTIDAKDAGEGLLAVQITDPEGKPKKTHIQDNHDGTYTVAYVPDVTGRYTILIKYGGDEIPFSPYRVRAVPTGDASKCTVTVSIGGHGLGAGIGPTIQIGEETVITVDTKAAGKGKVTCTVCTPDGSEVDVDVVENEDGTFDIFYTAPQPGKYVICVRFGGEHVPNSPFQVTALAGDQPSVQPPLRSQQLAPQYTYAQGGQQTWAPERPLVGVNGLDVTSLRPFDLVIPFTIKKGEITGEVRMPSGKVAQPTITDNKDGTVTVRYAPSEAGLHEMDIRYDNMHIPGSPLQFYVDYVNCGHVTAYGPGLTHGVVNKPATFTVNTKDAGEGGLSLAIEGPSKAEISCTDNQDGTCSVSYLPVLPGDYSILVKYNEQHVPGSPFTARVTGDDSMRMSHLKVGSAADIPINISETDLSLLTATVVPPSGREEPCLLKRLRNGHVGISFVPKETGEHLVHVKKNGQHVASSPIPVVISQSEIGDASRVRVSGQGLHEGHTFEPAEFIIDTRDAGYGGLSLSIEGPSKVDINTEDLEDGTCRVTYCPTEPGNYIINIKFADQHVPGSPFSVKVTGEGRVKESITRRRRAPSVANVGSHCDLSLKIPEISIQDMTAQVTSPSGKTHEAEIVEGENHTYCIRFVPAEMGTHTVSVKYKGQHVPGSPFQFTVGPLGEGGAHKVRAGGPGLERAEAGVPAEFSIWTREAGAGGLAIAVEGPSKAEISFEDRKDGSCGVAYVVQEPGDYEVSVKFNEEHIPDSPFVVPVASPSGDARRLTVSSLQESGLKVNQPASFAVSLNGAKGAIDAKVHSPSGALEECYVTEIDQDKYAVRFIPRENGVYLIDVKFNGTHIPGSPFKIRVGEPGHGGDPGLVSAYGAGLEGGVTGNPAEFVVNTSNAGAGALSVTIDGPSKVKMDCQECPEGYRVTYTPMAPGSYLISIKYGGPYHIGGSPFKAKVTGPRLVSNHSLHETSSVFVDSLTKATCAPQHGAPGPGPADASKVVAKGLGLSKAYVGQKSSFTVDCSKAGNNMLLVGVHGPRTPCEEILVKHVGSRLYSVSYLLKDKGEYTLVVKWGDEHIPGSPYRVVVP
UniProt P50213, sequence (P50213 whole entry, looked up): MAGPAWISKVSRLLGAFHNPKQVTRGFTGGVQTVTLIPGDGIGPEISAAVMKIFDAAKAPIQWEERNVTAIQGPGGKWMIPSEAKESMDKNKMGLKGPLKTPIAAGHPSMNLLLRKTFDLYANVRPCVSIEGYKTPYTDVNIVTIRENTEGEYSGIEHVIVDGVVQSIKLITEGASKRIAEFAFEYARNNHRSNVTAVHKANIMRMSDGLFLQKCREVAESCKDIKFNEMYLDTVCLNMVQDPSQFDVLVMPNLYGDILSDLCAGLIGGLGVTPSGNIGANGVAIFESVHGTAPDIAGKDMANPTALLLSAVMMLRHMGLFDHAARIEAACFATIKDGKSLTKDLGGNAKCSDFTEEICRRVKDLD
UniProt P52655, sequence (P52655 whole entry, looked up): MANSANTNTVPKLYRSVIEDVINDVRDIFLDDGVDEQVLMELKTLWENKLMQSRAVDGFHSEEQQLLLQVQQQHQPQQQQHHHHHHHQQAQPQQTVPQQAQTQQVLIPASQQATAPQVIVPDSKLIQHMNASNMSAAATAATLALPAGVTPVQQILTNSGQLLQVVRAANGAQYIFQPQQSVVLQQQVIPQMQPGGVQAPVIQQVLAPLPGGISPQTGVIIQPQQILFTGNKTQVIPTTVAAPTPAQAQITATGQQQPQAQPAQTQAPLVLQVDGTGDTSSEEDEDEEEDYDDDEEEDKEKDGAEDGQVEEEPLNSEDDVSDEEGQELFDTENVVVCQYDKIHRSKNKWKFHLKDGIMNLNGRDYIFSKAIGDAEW
UniProt P0C0S5, sequence (P0C0S5 whole entry, looked up): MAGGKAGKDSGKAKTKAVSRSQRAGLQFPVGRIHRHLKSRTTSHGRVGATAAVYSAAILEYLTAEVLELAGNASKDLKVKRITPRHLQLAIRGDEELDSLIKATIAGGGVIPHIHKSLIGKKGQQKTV

Target	log2 fold change (saracatinib)	log2 fold change (sotrastaurin)	log2 fold change (alvocidib)	log2 fold change (Tubastatin A)	log2 fold change [1]	log2 fold change (defactinib)	log2 fold change (rucaparib)	log2 fold change [2]	log2 fold change (encorafenib)	log2 fold change [3]	log2 fold change [4]	log2 fold change (filanesib)	log2 fold change (zotarolimus)	log2 fold change (idasanutlin)	log2 fold change (alisertib)	log2 fold change [5]	log2 fold change (gefitinib)	log2 fold change [6]	log2 fold change (lapatinib)	log2 fold change (pictilisib)
FKBP3 (UniProt Q00688)	-0.006	0	-0.004	0.017	0	-0.024	-0.052	0.01	0.012	0.033	0.219	-0.04	0.354 (active)	-0.015	-0.052	0.047	-0.023	0	-0.029	0.004
GTF2A1 (UniProt P52655)	0.048	0.087	-0.039	0.003	-0.007	-0.038	-0.021	-0.003	-0.056	0.032	-0.102	0.031	0	0.012	-0.126	-0.069	0.111	0.043	0.006	0.012
HHEX (UniProt Q03014)	0.095	-0.068	-0.146	0.126	0.035	-0.173	0.04	-0.011	-0.061	0.651	0.178	-0.007	-0.102	0.035	0.002	-0.04	-0.016	0.053	-0.004	-0.012
GSTP1 (UniProt P09211)	-0.011	0.053	-0.051	-0.015	-0.001	-0.033	-0.046	0.02	-0.007	0.027	-0.033	-0.038	0.004	-0.033	-0.003	-0.003	0.021	0.069	-0.032	0.035
GNPAT (UniProt O15228)	0.01	0.077	-0.073	-0.047	0.045	-0.035	-0.06	-0.041	0.001	-0.027	0.008	-0.054	0.064	-0.05	-0.038	-0.022	0.03	0	0.061	0.148
FLNA (UniProt P21333)	-0.076	-0.161	-0.017	0.052	0.106	-0.042	0.1	0.017	0.089	-0.053	0.042	0.026	0.043	-0.066	0.036	0.039	0.03	-0.095	-0.049	0.031
FBXO6 (UniProt Q9NRD1)	0.042	-0.085	-0.092	-0.016	0.031	-0.038	-0.064	0.011	0.033	-0.099	-0.016	0.008	0.044	-0.17	-0.043	0.022	0.059	0.038	0.026	-0.091
GLRX3 (UniProt O76003)	-0.017	-0.066	-0.071	0.015	0.053	-0.091	-0.063	-0.023	0.029	-0.03	0.005	-0.056	0.056	-0.001	-0.063	0.012	-0.009	-0.018	0.062	-0.003
GAPVD1 isoform 6 (UniProt Q14C86)	-0.04	-0.158	-0.063	-0.009	-0.007	-0.07	0.103	0.032	0.125	-0.043	0.003	0.033	0.055	-0.021	0.047	-0.048	-0.013	-0.068	0.041	-0.025
IDH3A (UniProt P50213)	-0.004	0.008	-0.056	-0.058	-0.026	-0.023	-0.031	-0.026	-0.01	0.002	0	-0.067	0.007	-0.074	-0.063	-0.009	0.039	0.022	0.017	-0.021
FUBP3 (UniProt Q96I24)	0.012	0.05	0.129	-0.092	-0.039	0.184	0.167	-0.049	-0.003	-0.032	0.129	0.055	-0.072	0.049	0.034	0.165	-0.049	0.009	0.006	-0.062
GOLPH3 (UniProt Q9H4A6)	-0.016	-0.046	-0.081	0.028	0.022	-0.064	-0.064	0.013	0.047	-0.044	0.011	-0.03	0.048	-0.057	-0.024	0.131	0.023	0.012	-0.055	-0.051
GALC (UniProt P54803)	0.033	0.047	-0.03	-0.028	-0.003	0.017	-0.091	-0.015	0.024	-0.005	0.007	-0.017	-0.071	-0.121	0.049	0.099	-0.014	0.066	0.042	0.159
GYS1 (UniProt P13807)	-0.255	-0.286	0.1	0.035	0.107	0.057	0.077	0.193	0.176	-0.047	-0.045	0.045	0.124	0.462	-0.026	-0.109	-0.006	-0.165	0.013	0.219
GLA (UniProt P06280)	0.056	-0.027	-0.008	-0.027	-0.02	0.008	0.04	-0.043	-0.022	0.059	0.033	-0.048	-0.003	0.06	-0.089	0.018	-0.011	0.01	-0.026	-0.06
H2AZ1 (UniProt P0C0S5)	-0.082	0.067	0.093	-0.017	-0.102	0.259	0.396	-0.014	0.107	0.105	0.05	0.353	-0.113	0.266	0.039	-0.046	0.121	-0.161	0	-0.09
